These results are taken from PubChem BioAssay (NCI).

Compounds without any hit were thinned out: in the full panel of roughly 83,000, 20% have a hit.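 Negative percent growth values reflect cell death: -40 means 40% of the cells present at the start died, and -100 means all died.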 Values without a mark were called inactive. Calls of active or inactive are those of the source. The calls were made as follows: active = growth percent below 10; inactive = the rest.

The test deals with SF-295 CNS. Put plainly: NCI-60 one-dose screen, 48 h (100 = growth as untreated, 0 = no growth, -100 = all killed). The conditions noted are these: 10 µM unless noted.
With `COc1ccc(-c2cc3cnc4ccccc4c3oc2=O)cc1`, the growth was 96.7%.
For `CCOC(=O)c1nc2c3ccccc3cnn2c1C(=O)c1ccc(OC)cc1`, the growth was 98.7%.
Under `Cc1ccc2c(c1)C(C)Cc1c(ncnc1-n1cnc3cc(C)ccc31)N2C` (stereo not given) stands 2.2% (active); under `CCN1C(=O)N(c2ccccc2)C2NC(=S)N(/N=C/C=C/c3ccccc3)C21` (stereo not given), 2.91% (active); under `COc1ccc(-c2[nH]c3ccccc3c2-c2ccc(OC)cc2)cc1`, 50.2%.
Under `COc1ccc(Cn2cc(C(=O)Nc3cccnc3Nc3ccccc3)nn2)cc1` stands 102%; under `CSc1nnc(-c2cc3c([nH]c4ccccc43)c(-c3cccc(O)c3)n2)n1-c1ccc(C)cc1`, 15%; under `CN(Cc1ccccc1)c1nc(Cl)c(C2CC(c3ccc4c(c3)OCO4)=NN2c2cc(Cl)cc(Cl)c2)s1` (stereo not given), 93.8%.
Consider `COc1ccc(C2Nc3nc(SC)nc(N)c3N=C3c4ccccc4CCC32)cc1` (stereo not given), for which the growth is 105%.
On to `CCN(CC)CCOc1ccc(/C(=C(\Cl)c2ccccc2)c2ccccc2)cc1`, for which the growth is -23.1% (active).
Consider `O=C1/C(=C/c2ccccc2)CN(C(=O)C(Cl)Cl)C/C1=C\c1ccccc1`, for which the growth was -1.45% (active).
Turning to `Cc1ccc(S(=O)(=O)OC[C@@]2(C)CC[C@]3(C)CC[C@]4(C)C(=CC[C@@H]5[C@@]6(C)CCCNC(C)(C)[C@@H]6CC[C@]54C)[C@@H]3C2)cc1`, the growth was 85.6%.
The figure for `O=C1/C(=C/c2cn(-c3ccccc3)nc2-c2ccccc2)SC(=S)N1c1ccc(Cl)cc1` is 44.6%; for `O=c1ccc2nc(-c3ccccn3)nn(-c3ccccc3)c-2c1` it is 96.3%.
The figure for `C[C@@H]1CC[C@@H]2[C@@H]1[C@H](OC(=O)/C=C/c1ccccc1)[C@]1(c3ccccc3)C[C@@H](NC(=O)CO)[C@@]2(C)O1` is 93.8%.
